“And” between values parts separate entries of the source, which are not always exact repeats. Identical values can stand only once. Out of some 5,500 compounds screened, about 2,000 (36%) were called active. Roughly 18% stayed inconclusive and do not appear here. Cut-off read from the data, not from the text of the source: active = normalized growth mostly below about 0.91 (no sharp cut-off); inconclusive = no clear call, values can overlap the other calls; inactive = mostly above about 0.92. This is one part of the list.
Experiment: chemical genetic growth profiling, strain panel (AID 1159580);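 note: tested at 20 µM; growth read once vehicle control cultures reached saturation at 30 °C; 1 = growth at the plate median or of vehicle wells; lower values mean less growth of the strain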
Conditions: S. cerevisiae deletion strains, growth OD
[1] = locus YMR307W, strain GAS1, stronger effect = lower value
[2] = locus YPL055C, strain LGE1, stronger effect = lower value

Measured: normalized growth

CC(N)Cc1c[nH]c2ccc(O)cc12 (centres undefined)
inactive: locus YAL013W, strain DEP1, stronger effect = lower value 1.02 | locus YAL040C, strain CLN3, stronger effect = lower value 1 | locus YCL061C, strain MRC1 (second series), stronger effect = lower value 1 | locus YDR363W, strain ESC2, stronger effect = lower value 1.03 | locus YER002W, strain NOP16, stronger effect = lower value 1 | [1] 1 | locus YNL153C, strain GIM3, stronger effect = lower value 1.01 | locus YNL175C, strain NOP13, stronger effect = lower value 1.01 | locus YNL197C, strain WHI3, stronger effect = lower value 1.04 | locus YNL224C, strain SQS1, stronger effect = lower value 1.02 | locus YOR083W, strain WHI5 (second series), stronger effect = lower value 1.01 | [2] 1.01

CC[C@@H](CO)NCCN[C@@H](CC)CO
inactive: locus YAL021C, strain ccr4, stronger effect = lower value 1.01 | locus YAL026C, strain drs2, stronger effect = lower value 1 | locus YAL030W, strain snc1, stronger effect = lower value 1.01 | locus YBL061C, strain skt5, stronger effect = lower value 1.02 | locus YBR009C, strain hhf1, stronger effect = lower value 1 | locus YBR021W, strain FUR4, stronger effect = lower value 1.02 | locus YBR023C, strain chs3, stronger effect = lower value 1.04 | locus YBR171W, strain sec66, stronger effect = lower value 1.02 | locus YBR229C, strain ROT2, stronger effect = lower value 1.01 | locus YBR231C, strain swc5, stronger effect = lower value 0.968 | locus YBR279W, strain paf1, stronger effect = lower value 1.02 | locus YCL011C, strain gbp2, stronger effect = lower value 1.03 | locus YCL016C, strain dcc1, stronger effect = lower value 1.04 | locus YCL029C, strain bik1, stronger effect = lower value 1 | locus YCL061C, strain MRC1, stronger effect = lower value 1.03 | locus YCL069W, strain vba3, stronger effect = lower value 1 | locus YCR088W, strain abp1, stronger effect = lower value 1.01 | locus YDL005C, strain med2, stronger effect = lower value 1 | locus YDL035C, strain GPR1, stronger effect = lower value 1.02 | locus YDL040C, strain nat1, stronger effect = lower value 1 | locus YDL074C, strain BRE1, stronger effect = lower value 1.04 | locus YDL101C, strain DUN1, stronger effect = lower value 1.02 | locus YDL134C, strain PPH21, stronger effect = lower value 1.02 | locus YDL185W, strain tfp1, stronger effect = lower value 1 | locus YDL192W, strain arf1, stronger effect = lower value 1 | locus YDR001C, strain nth1, stronger effect = lower value 1.01 | locus YDR069C, strain doa4, stronger effect = lower value 0.996 | locus YDR101C, strain arx1, stronger effect = lower value 0.987 | locus YDR137W, strain rgp1, stronger effect = lower value 1.01 | locus YDR150W, strain NUM1, stronger effect = lower value 1 | locus YDR159W, strain sac3, stronger effect = lower value 0.959 | locus YDR162C, strain NBP2, stronger effect = lower value 1.01 | locus YDR195W, strain ref2 0.964 | locus YDR297W, strain sur2, stronger effect = lower value 1.02 | locus YDR318W, strain mcm21, stronger effect = lower value 1.01 | locus YDR334W, strain swr1, stronger effect = lower value 1.01 | locus YDR335W, strain msn5, stronger effect = lower value 1.01 | locus YDR388W, stronger effect = lower value 1 | locus YDR392W, strain spt3, stronger effect = lower value 0.985 | locus YDR502C, strain sam2, stronger effect = lower value 1.03 | locus YEL003W, strain gim4, stronger effect = lower value 0.999 | locus YEL037C, strain rad23, stronger effect = lower value 1.01 | locus YEL061C, strain CIN8 (second series), stronger effect = lower value 1.01 | locus YEL061C, strain CIN8, stronger effect = lower value 1.01 | locus YER015W, strain faa2, stronger effect = lower value 1.01 | locus YER016W, strain bim1, stronger effect = lower value 0.985 | locus YER110C, stronger effect = lower value 1.01 | locus YER111C, strain swi4, stronger effect = lower value 1.01 | locus YER155C, strain BEM2 (second series), stronger effect = lower value 0.999 | locus YER155C, strain BEM2, stronger effect = lower value 1.01 | locus YER167W, strain BCK2, stronger effect = lower value 1.01 | locus YFR010W, strain ubp6, stronger effect = lower value 1 | locus YGL078C, strain dbp3, stronger effect = lower value 1 | locus YGL086W, strain mad1, stronger effect = lower value 0.988 | locus YGL167C, strain pmr1, stronger effect = lower value 1.01 | locus YGL173C, strain kem1, stronger effect = lower value 1.01 | locus YGL227W, strain vid30, stronger effect = lower value 1.02 | locus YGL240W, strain doc1, stronger effect = lower value 0.995 | locus YGL248W, strain PDE1, stronger effect = lower value 1.02 | locus YGL253W, strain hxk2, stronger effect = lower value 0.999 | locus YGR078C, strain PAC10, stronger effect = lower value 1.01 | locus YGR135W, strain pre9, stronger effect = lower value 1.04 | locus YGR229C, strain SMI1, stronger effect = lower value 1.02 | locus YGR252W, strain gcn5, stronger effect = lower value 1.04 | locus YHR013C, strain ard1, stronger effect = lower value 1.04 | locus YHR027C, strain rpn1, stronger effect = lower value 1 | locus YHR030C, strain SLT2, stronger effect = lower value 1 and 1.04 | locus YHR079C, strain IRE1 (second series), stronger effect = lower value 0.987 | locus YHR079C, strain IRE1, stronger effect = lower value 1.04 | locus YHR094C, strain hxt1, stronger effect = lower value 1.01 | locus YHR129C, strain ARP1, stronger effect = lower value 1.02 | locus YHR142W, strain chs7, stronger effect = lower value 1.02 | locus YHR200W, strain rpn10, stronger effect = lower value 1 | locus YIL066C, strain RNR3, stronger effect = lower value 1.01 | locus YIL073C, strain SPO22, stronger effect = lower value 1.02 | locus YIL125W, strain kgd1, stronger effect = lower value 1 | locus YIR030C, strain dcg1, stronger effect = lower value 1 | locus YJL092W, strain hpr5, stronger effect = lower value 1.02 | locus YJL095W, strain BCK1 (second series), stronger effect = lower value 1.02 | locus YJL095W, strain BCK1, stronger effect = lower value 1.03 and 1.02 | locus YJL115W, strain asf1, stronger effect = lower value 1.01 | locus YJL129C, strain trk1, stronger effect = lower value 1.02 | locus YJL134W, strain LCB3, stronger effect = lower value 1.02 | locus YJL154C, strain vps35, stronger effect = lower value 1 | locus YJL164C, strain tpk1, stronger effect = lower value 1.02 | locus YJL166W, strain qcr8, stronger effect = lower value 1.05 | locus YJL168C, strain set2, stronger effect = lower value 1.03 | locus YJL187C, strain SWE1 (second series), stronger effect = lower value 1.01 | locus YJL187C, strain SWE1, stronger effect = lower value 1 | locus YJR043C, strain POL32, stronger effect = lower value 1.01 | locus YJR066W, strain TOR1, stronger effect = lower value 0.909 | locus YKL009W, strain mrt4, stronger effect = lower value 0.996 | locus YKL068W, stronger effect = lower value 0.994 | locus YKL085W, strain MDH1 (second series), stronger effect = lower value 1 | locus YKL085W, strain MDH1, stronger effect = lower value 1 | locus YKL160W, strain elf1, stronger effect = lower value 1.05 | locus YKR001C, strain vps1, stronger effect = lower value 0.991 | locus YKR026C, strain gcn3, stronger effect = lower value 1.01 | locus YKR091W, strain srl3, stronger effect = lower value 1.01 | locus YLL001W, strain dnm1, stronger effect = lower value 1.05 | locus YLL026W, stronger effect = lower value 1.01 | locus YLL041C, strain sdh2, stronger effect = lower value 1 | locus YLR027C, strain aat2, stronger effect = lower value 0.992 | locus YLR039C, strain RIC1, stronger effect = lower value 1.1 | locus YLR058C, strain SHM2, stronger effect = lower value 1.02 | locus YLR102C, strain apc9, stronger effect = lower value 1 | locus YLR113W, strain HOG1, stronger effect = lower value 1.1 | locus YLR221C, strain rsa3, stronger effect = lower value 1.05 | locus YLR258W, strain gsy2, stronger effect = lower value 1.02 | locus YLR262C, strain YPT6 (second series), stronger effect = lower value 1.03 | locus YLR262C, strain YPT6, stronger effect = lower value 1.05 | locus YLR268W, strain sec22, stronger effect = lower value 0.988 | locus YLR320W, strain mms22, stronger effect = lower value 1.07 | locus YLR330W, strain CHS5, stronger effect = lower value 1.01 | locus YLR342W, strain FKS1 (second series), stronger effect = lower value 1.05 | locus YLR342W, strain FKS1, stronger effect = lower value 1.02 | locus YLR357W, strain rsc2, stronger effect = lower value 0.986 | locus YLR370C, strain arc18, stronger effect = lower value 1.02 | locus YLR371W, strain rom2, stronger effect = lower value 1.01 | locus YLR384C, strain iki3, stronger effect = lower value 1.02 | locus YLR418C, strain cdc73, stronger effect = lower value 1.01 | locus YML016C, strain PPZ1, stronger effect = lower value 1.01 | locus YML032C, strain rad52, stronger effect = lower value 1.01 | locus YML120C, strain ndi1, stronger effect = lower value 1.03 | locus YML124C, strain tub3, stronger effect = lower value 0.998 | locus YMR058W, strain fet3, stronger effect = lower value 1.01 | locus YMR078C, strain ctf18, stronger effect = lower value 1.01 | locus YMR125W, strain sto1, stronger effect = lower value 1 | locus YMR129W, stronger effect = lower value 1 | locus YMR205C, strain PFK2, stronger effect = lower value 1.05 | locus YMR223W, strain ubp8, stronger effect = lower value 1.02 | locus YMR231W, strain pep5, stronger effect = lower value 1 | locus YMR263W, strain SAP30, stronger effect = lower value 1.02 | [1] 1.01 | locus YNL067W, strain RPL9B, stronger effect = lower value 1.01 | locus YNL071W, strain lat1, stronger effect = lower value 1.02 | locus YNL183C, strain NPR1, stronger effect = lower value 1 | locus YNL209W, strain ssb2, stronger effect = lower value 1.02 | locus YNL233W, strain BNI4, stronger effect = lower value 1.02 | locus YNL248C, strain rpa49, stronger effect = lower value 0.996 | locus YNL250W, strain rad50, stronger effect = lower value 0.992 | locus YNL271C, strain bni1, stronger effect = lower value 0.995 | locus YNL298W, strain CLA4, stronger effect = lower value 1.02 | locus YNL307C, strain MCK1, stronger effect = lower value 1 | locus YNL322C, strain KRE1 (second series), stronger effect = lower value 1.04 | locus YNL322C, strain KRE1, stronger effect = lower value 1.01 | locus YNR049C, strain mso1, stronger effect = lower value 1.02 | locus YNR052C, strain pop2, stronger effect = lower value 1 | locus YOL006C, strain TOP1, stronger effect = lower value 1.01 | locus YOL012C, strain htz1 0.915 | locus YOL147C, strain pex11, stronger effect = lower value 0.997 | locus YOR001W, strain rrp6, stronger effect = lower value 0.99 | locus YOR061W, strain CKA2, stronger effect = lower value 1.01 | locus YOR069W, strain VPS5, stronger effect = lower value 1.01 | locus YOR070C, strain gyp1, stronger effect = lower value 1.01 | locus YOR080W, strain dia2, stronger effect = lower value 1 | locus YOR083W, strain WHI5, stronger effect = lower value 1.07 | locus YOR106W, strain vam3, stronger effect = lower value 1.04 | locus YOR136W, strain idh2, stronger effect = lower value 0.995 | locus YOR144C, strain elg1, stronger effect = lower value 0.996 | locus YOR184W, strain ser1, stronger effect = lower value 1.03 | locus YOR231W, strain MKK1, stronger effect = lower value 1.07 | locus YOR265W, strain rbl2, stronger effect = lower value 1.01 | locus YOR270C, strain vph1, stronger effect = lower value 1.04 | locus YOR290C, strain snf2, stronger effect = lower value 0.986 | locus YOR316C, strain cot1, stronger effect = lower value 1 | locus YPL051W, strain arl3, stronger effect = lower value 1 | [2] 1.03 | locus YPL078C, strain atp4, stronger effect = lower value 1.02 | locus YPL106C, strain sse1, stronger effect = lower value 1.03 | locus YPL240C, strain hsp82, stronger effect = lower value 1.02 | locus YPL256C, strain CLN2, stronger effect = lower value 1.03 | locus YPR119W, strain clb2, stronger effect = lower value 1 | locus YPR141C, strain kar3, stronger effect = lower value 1.01 | locus YPR163C, strain tif3, stronger effect = lower value 0.989 | locus YPR167C, strain met16, stronger effect = lower value 1 | strain wtn01, stronger effect = lower value 1

Reference: PubChem BioAssay AID1159580 (chemical genetic matrix, 2015)
